# Only some compounds are listed: those with a hit (about 14% of all), similar ones and a draw of the others.
# LmPK inh: blocks Leishmania mexicana pyruvate kinase activity. Q27686. purified LmPK, Kinase-Glo ATP luminescence, 1 h. Potency, µM (series often up to 57.5 µM), inactives show top-dose activity change, negative = inhibition, hits mostly inhibitors. 0.37% of 290,000 active. AID 1721; further: potency means the concentration at half of the fitted maximal effect; on the % scale 0 is the no-effect control and ±100 the full control effect
#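 Kinase-Glo luminescence read after 1 h RT reaction of 0.1 nM LmPK with 0.5 mM PEP and 0.1 mM ADP. Activity scaled between uninhibited and enzyme-free controls.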
# NS1 function inh: inhibitors of influenza NS1 protein function; 0.4% of 270,000 active; Potency, µM (titrated, usually from 46.1 µM), for inactives: top-dose activity, positive = more growth; calls by dose curve; further: potency means the concentration at half of the fitted maximal effect; actives are rising curves; nearly all actives have a fitted effect of over 50% in size
#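 S. cerevisiae expressing influenza A NS1, grown in glucose, washed, then diluted 1:100 into pH 6.0 -URA galactose medium with 23 nl compound. Growth recovery read as OD600; NS1-free strain serves as control.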
# CHX counter: counter-screen for Shiga toxin inhibitors: cycloheximide protein synthesis inhibition | cell reporter, cycloheximide protein synthesis inhibition counterscreen | max response, % | 12% of 300,000 active | AID 2314; in the data active means max response mostly above about 13%, no sharp cut-off; inactive means mostly below about 14%; further: read at 38.3 µM for the half of the compounds with a filed dose; 0% is about no effect
# Giardia FBPA inh: inhibitors of Giardia lamblia fructose-1,6-bisphosphate aldolase; purified Giardia FBPA; Potency, µM (highest dose often 59.6 µM), for the others: at the highest dose activity, negative = inhibition, most hits filed as inhibitors; A8B2U2; 0.71% of 290,000 active; further: potency means the concentration at half of the fitted maximal effect; on the % scale 0 is the no-effect control and ±100 the full control effect; nearly all actives have a fitted effect of over 55% in size
# Target sequence (A8B2U2 whole entry, looked up): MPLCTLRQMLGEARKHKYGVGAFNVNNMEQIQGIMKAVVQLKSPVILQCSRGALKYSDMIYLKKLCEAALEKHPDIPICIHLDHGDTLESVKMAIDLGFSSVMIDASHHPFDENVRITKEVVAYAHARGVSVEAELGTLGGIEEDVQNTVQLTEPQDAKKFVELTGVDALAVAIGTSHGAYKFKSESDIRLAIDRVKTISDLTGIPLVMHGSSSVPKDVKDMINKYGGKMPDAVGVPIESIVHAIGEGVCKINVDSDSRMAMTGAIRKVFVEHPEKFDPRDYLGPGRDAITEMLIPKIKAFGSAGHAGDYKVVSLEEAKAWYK
#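 40 nM FBPA preincubated 10 min at RT with compound (up to 57.5 uM final), then substrate plus GAPDH/TPI/NAD/arsenate coupling and diaphorase/resazurin added. Fluorescence read after 20 min at RT, 525/598 nm.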
# Shiga inhibitor: Shiga toxin inhibition; 9.2% of 290,000 active; inhibition, % at 38.7 µM; Vero cells, Shiga toxin protein synthesis inhibition reporter; AID 2315; in the data active means inhibition mostly above about 28%, no sharp cut-off; inactive means mostly below about 43%; further: 0% is about no effect
# Active calls of the source: *; ? = inconclusive; . = not tested or not shown; [ ] = dose if it differs, or a comment. Unless noted, the call rests on the fitted dose curve; in most records, active means well fitted curve in the direction sought with a large enough effect; inconclusive means small, poorly fitted or top-dose-only effect, or another doubt; inactive means no such curve, though single readings can be large; an effect the other way counts as inactive or inconclusive.
SMILES,LmPK inh,NS1 function inh,CHX counter,Giardia FBPA inh,Shiga inhibitor
COCCN1CCN(C(=O)C2CCC(=O)N(CCc3ccccc3)C2)CC1 (stereo unspecified),6%,4%,1,5%,-10
C[C@H]1C[C@@H]2[C@@H]([C@@H](O)C[C@@]3(C)[C@H]2CC[C@]3(O)C(=O)CO)[C@@]2(C)C=CC(=O)C=C12,.,.,.,-1%[21.7 µM],.
S=C(NNc1ccnc2cc(Cl)ccc12)Nc1ccccc1Cl,-7%,?,23*,-15%,52
CC1Cc2c(-c3ccccc3)nc3c(c2CO1)CN(CCOc1ccccc1)CC3 (stereo unspecified),.,.,.,-9%[12.9 µM],.
O=C(CCc1nnc(CCCc2ccccc2)o1)NC(C1CC1)C1CC1,-18%,-7%,33*,0%,55*
CCn1c(C)cc(C=C2C(=O)c3ccccc3C2=O)c1C,-23%,-10%,62*,-26%,82*
O=C(Nc1ccc(N2CCOCC2)c(Cl)c1)c1ccc([N+](=O)[O-])o1,-8%,-39%,19*,?,17
C/C(COc1ccccc1)=N\NC(=O)c1nnn(-c2nonc2N)c1CSc1ccccc1,-2%,16%,-2,-9%,-4
COc1ccc(-c2cc(-c3ccccc3)nc(-c3ccc4c(c3)NC(=O)CO4)c2)cc1,0%,0%,9,-8%,25
CC1(C)NC(=O)N(CCCCOc2ccc3ccccc3c2Cl)C1=O,2%,-2%,54*,-8%,88*
c1ccc(N2N=C(c3cccs3)CC2c2ccco2)cc1 (stereo unspecified),3%,18%,6,-2%,27
COc1ccccc1OCCNC(=O)c1ccc2c(c1)CCC2,-4%,-22%,24*,?,65*
Nn1c(Nc2ccccc2)nc2sc3c(c2c1=O)CCCC3,-2%,1%,21*,-12%,43
O=C(O)c1ccc(S(=O)(=O)N(Cc2ccccc2)C2CCCCC2)cc1,0%,3%,-1,6%,-2
CC(=O)N(Cc1cccnc1)c1cccc(-c2nc3ccccc3s2)c1,-2%,-1%,-2,7%,63
O=C(Nc1ccc(N2CCOCC2)cc1)c1cc(-c2ccncc2)nc2ccccc12,-4%,3%,-1,-1%,-19
CN(C(=S)NC(=O)c1ccccc1)C1CCCCC1,-10%,0%,15*,?,34*
CCOC(=O)c1cc(-c2ccc3c(c2)OCCO3)n[nH]1,-4%,-4%,48*,-1%,61*
CN1C(C(=O)Nc2ccc(OC(F)(F)F)cc2)=CC(c2ccc3c(c2)OCO3)=NS1(=O)=O,5%,2%,-2,.,2
COc1ccc(CN2C(=NC(=O)c3ccccc3)SC3CS(=O)(=O)CC32)cc1 (stereo unspecified),1%,9%,-3,-5%,1
Clc1ccc(OCc2nc3ccccc3[nH]2)cc1,-15%,.,32*,-10%,56*
COc1ccccc1C1CCN(C(=O)c2ccc(C(C)(C)C)cc2)CC1,-3%,-46%,6,-5%,-5
COc1ccc(C(=O)NCCCOc2cccc(NC(C)=O)c2)cc1,0%,-1%,3,0%,13
Cc1ccc2oc(C(=O)Nc3nnc(CC(C)C)s3)c(C)c2c1,-5%,12%,2,.,-30
O=C(NC1CCC1)C1CCC(=O)N(Cc2ccccc2F)C1 (stereo unspecified),-2%,-1%,32*,.,8
SMILES,LmPK inh,NS1 function inh,CHX counter,Giardia FBPA inh,Shiga inhibitor
COc1ccc(CCNC(=O)c2noc3c2CCCC3)cc1OC,-5%,-2%,9.1*,-2%,2
CC(C)c1ccc(N2C=Nc3ccc(C(C)C)cc3C2)cc1,8%,-10%,19*,1%,52*
COc1ccc(-n2c(C)c(C)c3c(NCCCO)ncnc32)cc1,1%,1%,43*,-8%,71*
c1ccn2c(SCc3ccc4c(c3)OCCO4)nnc2c1,-6%,-5%,51*,0%,98*
O=C(COc1ccccc1Cl)Nc1ccccc1C(=O)Nc1cccc(C(=O)O)c1,0%,5%,40*,.,33
CCCCN(C(=O)c1cccc(S(=O)(=O)N2CC(C)OC(C)C2)c1)c1c(N)n(CC(C)C)c(=O)[nH]c1=O (stereo unspecified),-5%,-7%,0,2%,-5
O=C(O)CC/C(=N\NC(=O)c1ccccc1)c1cccs1,5%,.,49*,-4%,109*
Cc1c(C)c2ccc(OCC(=O)c3ccccc3)cc2oc1=O,-9%,-3%,4,-1%,24
O=C(Nc1cccc([N+](=O)[O-])c1)c1ccccc1,-4%,-31%,18*,-9%,30
COc1ccc(-c2n[nH]c(=S)n2-c2ccc(C)cc2C)cc1,-2%,9%,2,19%,.
C=C(C)C(=O)Oc1ccc(N2C(=O)CCC2=O)cc1,-7%,-1%,17*,4%,18
